MCF10A rereplic = inducers of DNA re-replication in MCF 10A breast cells; actives 2.9% (n = 350,000); AID 624296; MCF 10A DNA re-replication, Hoechst nuclear intensity, 48 h; Potency, µM (doses to about 46.1 µM), without a hit: at the top dose activity, positive = re-replication, most hits filed as activators; further: % of control where 0% means no effect; nearly all actives have a fitted effect of over 50% in size
KB-3-1 tox = kills parental KB-3-1 adenocarcinoma cells; KB-3-1 viability, CellTiter-Glo ATP luminescence, 72 h; Potency, µM (titrated, usually from 46.1 µM), most hits filed as cytotoxic; actives 1.4% (n = 400,000); AID 1347075; further: on the % scale 0 is the no-effect control and ±100 the full control effect; nearly all actives have a fitted effect of over 60% in size
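Cells are dispensed, compounds pinned in, plates held at 37 °C for 72 h, then CellTiter-Glo is added and luminescence read after 10 minutes. Cell line: parental KB-3-1 in phenol-red-free DMEM, 10% FBS.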
SW480 rereplic = induces DNA re-replication in SW480 colon adenocarcinoma cells; SW480 DNA re-replication, Hoechst DNA content imaging, 48 h; Potency, µM (top dose mostly 46.1 µM), without a hit: at the top dose re-replication activation, usual class: activators; actives 1.8% (n = 340,000); AID 624297; further: % of control where 0% means no effect; nearly all actives have a fitted effect of over 55% in size
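Image-based read-out: total Hoechst fluorescence of nuclei (405 nm excitation, 500-530 nm emission), with hits raising the fraction of high-intensity nuclei. SW480 colon cells incubated 48 hr with compounds at 37 C.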
KB-V1 cytotox = kills drug-selected multidrug resistant KB-V1 cells; Potency, µM (series often up to 46.1 µM), most hits filed as cytotoxic; KB-V1 MDR cells viability, CellTiter-Glo, 72 h; actives 3.4% (n = 400,000); further: on the % scale 0 is the no-effect control and ±100 the full control effect; nearly all actives have a fitted effect of over 60% in size
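KB-V1, DMEM (no phenol red) + 10% FBS; cpd pin-transferred, titration series; 72 h, 37 degrees C; CellTiter-Glo, luminescence. Data normalized, curve-fit.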
ELG1 DNA repair = inhibitors of ELG1-dependent DNA repair in HEK293T cells. Potency, µM (titrated, usually from 46.1 µM), for the others: top-dose activity change, negative = inhibition, most hits filed as inhibitors. HEK293T ELG1-luciferase reporter, luminescence, 16 h; DNA damage induced by 5-fluorouridine. actives 2.3% (n = 330,000); further: on the % scale 0 is the no-effect control and ±100 the full control effect; nearly all actives have a fitted effect of over 55% in size
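Overnight (16 hr) co-exposure of 2,000 cells/well to 5-fluorouridine and compound at 37 °C preceded detection. Luciferase was quantified via ONE-Glo luminescence; loss of signal denotes inhibition.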
Numbers without * were called inactive; i = inactive; ? = inconclusive; nt = no result shown; [ ] = dose if it differs, or a comment. Most compounds without a hit are left out; they make up all but 8.1% or so of the library. The call rests on the fitted dose curve; in most records, active means well fitted curve in the direction sought with a large enough effect; inconclusive means small, poorly fitted or top-dose-only effect, or another doubt; inactive means no such curve, though single readings can be large; an effect the other way counts as inactive or inconclusive. Potency means the concentration at half of the fitted maximal effect.

SMILES | MCF10A rereplic | KB-3-1 tox | SW480 rereplic | KB-V1 cytotox | ELG1 DNA repair
Cc1ccc(C(=O)N2N=C(c3ccc(Br)cc3)CC2c2ccccc2O)cc1 (stereo unspecified) | 18µM* | ? | 10% | ? | ?
COc1cnc(-c2ccccn2)nc1Sc1ccccc1Cl | ? | ? | 13µM* | i | ?
COC(=O)c1ccc(OCC(=O)NC2CCCCCCC2)cc1 | -3% | i | 1% | i | -5%
O=C(c1ccc(Oc2ccccc2)cc1)C1CCCN(C(=O)c2cnccn2)C1 (stereo unspecified) | -3% | i | -8% | i | 21µM*
Cc1cc2sc3ccccc3c(=O)c2c(C)c1O | 11% | ? | 2% | 18µM* | ?
COc1ccc(NC(=O)CCC(=O)OCc2ccc(Br)cc2)cc1 | ? | i | -49% | i | 8%
O=C(C1CCN(S(=O)(=O)N2CCOCC2)CC1)N1CCN(c2ccccc2F)CC1 | 2% | i | 0% | i | -9%
N#Cc1nc(-c2cccc3ccccc23)oc1NCC1CCCO1 (stereo unspecified) | ? | i | ? | i | -1%
N#Cc1cnc2nc1NCCCCCCC2 | nt | ? | nt | 5.2µM* | nt
CN1C2CCC1/C(=C\c1ccccc1F)C(=O)/C2=C/c1ccccc1F | ? | ? | 12% | 13µM* | -1%
C#CCOCCOCCOCCNc1nc(N2CCN(C(=O)[C@H](CO)n3cc([C@@H](N)C(C)C)nn3)CC2)nc(N2CCN(C(=O)[C@H](CCC(=O)O)n3cc([C@@H](N)CCCCN)nn3)CC2)n1 | 11% | i | -53% | i | 13%
CCC(C)NC(=O)c1cnn2c(C)c3c(nc12)CCCC3 (stereo unspecified) | -9% | i | -3% | ? | 16%
CC1CC(NC(=O)c2c(O)nc3sccn3c2=O)CC(C)(C)C1 (stereo unspecified) | -3% | i | ? | 18µM* | 12%
COC(=O)c1cccc(NC(=O)NC23CC4CC(CC(C4)C2)C3)c1 | 21% | i | ? | i | ?
COc1ccc(-n2c(N)c(C(=O)NCc3ccco3)c3nc4ccccc4nc32)cc1 | 4% | i | -4% | i | -7%
COc1cc(CNC2CCCCCCC2)cc(Br)c1OCC#N | ? | i | ? | 23µM* | ?
Cc1ccccc1NC(=S)NCCc1ccccc1 | ? | i | ? | 16µM* | 1%
Cc1[nH]c(=O)c(C(=O)/C=C/c2ccccc2F)c2c1CCCC2 | 3.3µM* | 6.5µM* | 4.1µM* | 6.5µM* | 15µM*
S=c1[nH]cnc2scc(-c3ccc(Br)cc3)c12 | ? | ? | 12µM* | ? | ?
Cc1ccc(C)c(S(=O)(=O)Nc2ccc3cn[nH]c3c2)c1 | 1% | i | 0% | i | -3%
C=C[C@]1(C)C=C2CC[C@H]3[C@@](C)(CCC[C@@]3(C)C(=O)O)[C@@H]2CC1 | 12% | i | -1% | i | ?
O=C(N/N=C/c1sc(N2CCOCC2)nc1-c1ccccc1)c1ccccc1Cl | 0% | i | 3% | i | 0%
Cc1cc(Nc2ccc(F)cc2)nc(N)n1 | 6% | i | -1% | ? | -6%
CCOC(=O)C1CCCN(C(=O)c2ccc(C)c(NC(=O)c3nsc4ccccc34)c2)C1 (stereo unspecified) | nt | i | nt | i | nt
O=S(=O)(c1ccccc1)N1CCN(Cc2ccccc2)CC1 | 11% | ? | -5% | ? | -4%
CCN1CCN(c2ccc(S(=O)(=O)N3CCOCC3)cc2NC(=O)/C=C/c2ccc(C)cc2)CC1 | 17% | i | 9% | i | 13%
O=C(Cc1nnc(NC(=O)Nc2ccccc2)s1)Nc1ccccc1 | 0% | i | -22% | i | -8%
CCCCN(C)CC(O)Cn1cc(/C=C/C(=O)c2ccc(Br)cc2)c2ccccc21 (stereo unspecified) | nt | i | nt | ? | nt
CS(=O)(=O)N1CCN(c2ccc([N+](=O)[O-])c(NCc3ccc(Cl)cc3)c2)CC1 | ? | i | 11% | i | ?
